# Screens as filed in PubChem.
# In the library only some 4.4% were active in any assay of this set; here they are far more common.
# tim23-1 inh: growth inhibitors of tim23-1 mutant yeast, primary screen, luminescence, uHTS; S. cerevisiae tim23-1 growth, BacTiter-Glo luminescence, 24 h; inhibition, % at 20 µM; 330,000 compounds, 1.3% hits; AID 463212, 2010;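 active = growth inhibition of the mutant yeast at or above 50%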;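 also: temperature-sensitive mutant grown at 25 °C; plate controls were DMSO-treated mutant yeast for no effect and medium wells lacking yeast for full effect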
# TIM10 inh: growth inhibitors of isogenic TIM10 control yeast, primary screen, counter-screen for tim10-1 yeast inhibitor project, luminescence, uHTS | S. cerevisiae TIM10 strain growth, BacTiter-Glo luminescence, 24 h | inhibition, % at 10 µM | 330,000 compounds, 1.4% hits | AID 463195, 2010;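 active = inhibition of 40% or more at the single tested concentration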;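 also: wild-type TIM10 isogenic control strain grown at permissive 25 °C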
# PfHsp90 set2: growth inhibition of PfHsp90-expressing yeast, primary screen, antimalarial PfHsp90 inhibitor project, S. cerevisiae, BacTiter-Glo luminescence, single point, set 2; 310,000 compounds, 0.32% hits; BacTiter-Glo ATP, 48 h; yeast lacking PDR1 and PDR3 efflux regulators; inhibition, % at 9.4 µM;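 active = every replicate shows inhibition above about 80%, whatever the replicate mean, limit read from the data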;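 also: 0% = DMSO neutral controls and 100% = 20 µM radicicol positive controls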
# SKKanGAS inh: S. pyogenes SKKanGAS growth inhibitors in kanamycin, primary screen, streptokinase expression inhibitor project, SKKanGAS strain, BacTiter-Glo luminescence. 6 h. inhibition, % at 7.5 µM. 300,000 compounds, 1.3% hits. AID 1662, 2009;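 active = mean replicate score, as percent of positive control median, at least 50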;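 also: strain carries kanamycin resistance gene driven by streptokinase promoter and grows in 40 µg/ml kanamycin; loss of luminescence reflects streptokinase promoter inhibition or plain growth inhibition; 0% = median of DMSO wells and 100% = positive control at its reference dose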
# tim10-1 inh: growth inhibitors of tim10-1 mutant yeast, primary screen, luminescence, uHTS; S. cerevisiae tim10-1 ts strain growth, BacTiter-Glo, 24 h; inhibition, % at 20 µM; 330,000 compounds, 2.2% hits;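 active = inhibition of at least 40%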;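 also: mutant grown at 25 °C; 0% = DMSO wells with yeast and 100% = wells holding no yeast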
# * = called active by the depositor; nt = no result given; ! = not active in a repeat.
SMILES,tim23-1 inh,TIM10 inh,PfHsp90 set2,SKKanGAS inh,tim10-1 inh
O=C1c2cccc3cccc(c23)C(=O)N1CC1CCN(CC(O)COc2ccc3ccccc3c2)CC1 (centres undefined),-73,37,19,70*,-91
CCN1CCC(O)(C(C(=O)O)c2ccccc2)CC1 (centres undefined),nt,nt,-5,nt,nt
COc1ccc(C(=O)N2CCN(c3cccc(C)c3C)CC2)cc1S(=O)(=O)NC1CC1,10,5,11,nt,-4
Cc1cc(/C=c2/sc3nc4ccccc4n3c2=O)c(C)n1-c1ccccn1,37,36,19,21,31
COc1cc(/C=C2\SC(=S)N(CCC(=O)Nc3cccc(O)c3)C2=O)cc(OC)c1OC,14,7,4,57*,11
Cn1c2ccccc2c2ccc3c(c21)C(=O)C=CC3=O,nt,nt,124*,nt,nt
Clc1ccc(SCc2cc(Cl)nc(-c3ccccc3)n2)cc1,6,0,18,67*,13
COc1cc2nc(=S)n3[nH]c(CCn4nc(C)cc4C)nc3c2cc1OC,-1,7,-3,51*,13
O=S(=O)(Nc1ccc(-n2cccc2)cc1)c1ccc(F)cc1,27,16,-42,-3,17
CCS(=O)(=O)Nc1ccc(-c2cc(-c3ccccc3)c3cc(C)ccc3n2)cc1,nt,nt,69,95*,nt
CCN(Cc1ccccc1)C(c1ccc(C)cc1)c1nnnn1C(C)(C)C (centres undefined),24,12,-21,40,29
CC(C)OC(=O)c1c(NC(=O)c2ccco2)sc2c1CCCCC2,33,36,-7,10,33
CN(C)CC1CC/C(=C\c2ccc(O)cc2)C1=O (centres undefined),nt,nt,145*,nt,nt
C[C@H]1[C@H](C)CC[C@]2(C)CC[C@]3(C)C(=CC[C@@H]4[C@@]5(C)CC[C@@H](O)[C@](C)(C(=O)O)[C@@H]5CC[C@]43C)[C@H]12,nt,nt,nt,102*,nt
CC(C)C[C@H](NC(=O)c1[nH]cnc1C(=O)Nc1ccc(Cl)cc1)C(=O)OC(C)(C)C,25,11,-9,60*,20
COCCOC(=O)c1c(C)nc(SCC(=O)Nc2ccc(C)cc2)c(C#N)c1-c1ccco1,5,9,22,67*,5
CCCCNc1c(-c2ccc(SC3CCCCC3)cc2)nc2ccccn12,22,5,36,71*,17
N/C(=N\OC(=O)c1cccc([N+](=O)[O-])c1)c1cccnc1,5,18,8,-7,31
COc1ccc([C@H]2CC(=O)C=C(c3ccc4ncccc4c3)C2)cc1,15,-2,14,nt,4
C=CCNC(=O)/C(C#N)=C/c1ccc(C(=O)O)cc1,12,-2,1,-3,5
COC(=O)c1sc(N2C(=O)C(O)=C(C(=O)c3ccc(C)o3)C2c2ccc([N+](=O)[O-])cc2)nc1C (centres undefined),1,0,-44,63*,6
Cc1nc2cc(F)ccc2n1C1CCN(C(=O)c2c(F)cccc2F)CC1,7,14,-20,0,3
CCn1cc(C(=O)NCC(OC)OC)c(=O)c2cc(S(=O)(=O)N(C)C3CCCCC3)ccc21,0,-1,2,6,4
O=C(N/N=C/c1cc(Br)ccc1O)C(=O)Nc1ccccc1OC(F)(F)C(F)F,nt,nt,-20,103*,nt
O=C(NCC(=O)N(c1ccccc1)C(C(=O)NC1CCCCC1)c1ccncc1)c1ccco1 (centres undefined),3,-10,-5,-6,9
SMILES,tim23-1 inh,TIM10 inh,PfHsp90 set2,SKKanGAS inh,tim10-1 inh
CC1(C)S[C@@H]2[C@H](NC(=O)Cc3ccccc3)C(=O)N2[C@H]1C(=O)O,6,15,-8,100*!,2
CC(C)(C)c1ccc(NC(=O)COC(=O)c2ccc([N+](=O)[O-])s2)cc1,nt,nt,109*,nt,nt
COc1cc(/C=C/C(=O)c2ccc(C)c([N+](=O)[O-])c2)cc(OC)c1O,31,28,1,2,22
COC(=O)c1sc(-c2ccccc2)cc1NC(=O)C1CC1,22,21,0,16,20
CC(C)Cc1nc(N2CCCCC2)c(C#N)c2c1CCC2,-10,13,4,51*,4
CCN(CC)c1ccc(/C=N/NC(=O)c2cccc(S(=O)(=O)N3CCOCC3)c2)c(O)c1,-11,7,-12,12,23
NNc1nc(-c2ccccc2Cl)nc2ccccc12,21,12,-31,0,21
